Results reported in PubChem BioAssay AID1159580 (chemical genetic matrix, 2015).
The whole screen tested about 5,500 compounds, of which about 2,000 (36%) were called active. Not shown: some 18% with an inconclusive outcome. No stated cut-off is given here; in the data, active means normalized growth mostly below about 0.91 (no sharp cut-off); inconclusive means no clear call, values can overlap the other calls; inactive means mostly above about 0.92. Some of the results follow.

Assay: chemical genetic growth profiling, strain panel (AID 1159580);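 further: tested at 20 µM; growth read once vehicle control cultures reached saturation at 30 °C; 1 = growth at the plate median or of vehicle wells; lower values mean less growth of the strain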
Settings: growth OD

Measured: normalized growth

C=CC(C)(O)CC/C=C(\C)CCC=C(C)C (stereo not drawn)
active: S. cerevisiae deletion strains, locus YLR221C, strain rsa3, active compounds read low 0.9 | S. cerevisiae deletion strains, locus YLR262C, strain YPT6 (second series), active compounds read low 0.842 | S. cerevisiae deletion strains, locus YLR320W, strain mms22, active compounds read low 0.846 | S. cerevisiae deletion strains, locus YLR357W, strain rsc2, active compounds read low 0.81 | S. cerevisiae deletion strains, locus YMR125W, strain sto1, active compounds read low 0.828 | S. cerevisiae deletion strains, locus YNL071W, strain lat1, active compounds read low 0.85 | S. cerevisiae deletion strains, locus YNL233W, strain BNI4, active compounds read low 0.788 | S. cerevisiae deletion strains, locus YNL248C, strain rpa49, active compounds read low 0.883 | S. cerevisiae deletion strains, locus YOR001W, strain rrp6, active compounds read low 0.887 | S. cerevisiae deletion strains, locus YOR083W, strain WHI5, active compounds read low 0.882 | S. cerevisiae deletion strains, locus YOR270C, strain vph1, active compounds read low 0.757 | S. cerevisiae deletion strains, locus YPL051W, strain arl3, active compounds read low 0.907 | S. cerevisiae deletion strains, locus YPL078C, strain atp4, active compounds read low 0.863 | S. cerevisiae deletion strains, locus YPL106C, strain sse1, active compounds read low 0.793
inactive: S. cerevisiae deletion strains, locus YKL009W, strain mrt4, active compounds read low 0.952 | S. cerevisiae deletion strains, locus YKL068W, active compounds read low 0.994 | S. cerevisiae deletion strains, locus YKL085W, strain MDH1 (second series), active compounds read low 0.996 | S. cerevisiae deletion strains, locus YKL085W, strain MDH1, active compounds read low 0.996 | S. cerevisiae deletion strains, locus YKL160W, strain elf1, active compounds read low 0.903 | S. cerevisiae deletion strains, locus YKL190W, strain CNB1, active compounds read low 0.97 | S. cerevisiae deletion strains, locus YKR001C, strain vps1, active compounds read low 1 | S. cerevisiae deletion strains, locus YKR026C, strain gcn3, active compounds read low 0.951 | S. cerevisiae deletion strains, locus YKR091W, strain srl3, active compounds read low 0.97 | S. cerevisiae deletion strains, locus YLL001W, strain dnm1, active compounds read low 0.978 | S. cerevisiae deletion strains, locus YLL026W, active compounds read low 0.972 | S. cerevisiae deletion strains, locus YLL041C, strain sdh2, active compounds read low 0.973 | S. cerevisiae deletion strains, locus YLR027C, strain aat2, active compounds read low 0.967 | S. cerevisiae deletion strains, locus YLR039C, strain RIC1, active compounds read low 0.882 | S. cerevisiae deletion strains, locus YLR058C, strain SHM2, active compounds read low 0.949 | S. cerevisiae deletion strains, locus YLR102C, strain apc9, active compounds read low 1 | S. cerevisiae deletion strains, locus YLR113W, strain HOG1, active compounds read low 0.868 | S. cerevisiae deletion strains, locus YLR258W, strain gsy2, active compounds read low 0.966 | S. cerevisiae deletion strains, locus YLR262C, strain YPT6, active compounds read low 0.926 | S. cerevisiae deletion strains, locus YLR268W, strain sec22, active compounds read low 1 | S. cerevisiae deletion strains, locus YLR330W, strain CHS5, active compounds read low 0.925 | S. cerevisiae deletion strains, locus YLR342W, strain FKS1 (second series), active compounds read low 0.878 | S. cerevisiae deletion strains, locus YLR342W, strain FKS1, active compounds read low 0.974 | S. cerevisiae deletion strains, locus YLR370C, strain arc18, active compounds read low 0.921 | S. cerevisiae deletion strains, locus YLR371W, strain rom2, active compounds read low 0.962 | S. cerevisiae deletion strains, locus YLR384C, strain iki3, active compounds read low 0.98 | S. cerevisiae deletion strains, locus YLR418C, strain cdc73, active compounds read low 0.911 | S. cerevisiae deletion strains, locus YML016C, strain PPZ1, active compounds read low 0.996 | S. cerevisiae deletion strains, locus YML032C, strain rad52, active compounds read low 0.926 | S. cerevisiae deletion strains, locus YML120C, strain ndi1, active compounds read low 0.919 | S. cerevisiae deletion strains, locus YML124C, strain tub3, active compounds read low 1.01 | S. cerevisiae deletion strains, locus YMR058W, strain fet3, active compounds read low 0.95 | S. cerevisiae deletion strains, locus YMR078C, strain ctf18, active compounds read low 1.01 | S. cerevisiae deletion strains, locus YMR129W, active compounds read low 0.967 | S. cerevisiae deletion strains, locus YMR205C, strain PFK2, active compounds read low 0.911 | S. cerevisiae deletion strains, locus YMR223W, strain ubp8, active compounds read low 0.957 | S. cerevisiae deletion strains, locus YMR231W, strain pep5, active compounds read low 0.999 | S. cerevisiae deletion strains, locus YMR307W, strain GAS1, active compounds read low 0.621 | S. cerevisiae deletion strains, locus YNL067W, strain RPL9B, active compounds read low 0.943 | S. cerevisiae deletion strains, locus YNL153C, strain GIM3, active compounds read low 0.921 | S. cerevisiae deletion strains, locus YNL183C, strain NPR1, active compounds read low 0.948 | S. cerevisiae deletion strains, locus YNL209W, strain ssb2, active compounds read low 0.977 | S. cerevisiae deletion strains, locus YNL250W, strain rad50, active compounds read low 0.994 | S. cerevisiae deletion strains, locus YNL271C, strain bni1, active compounds read low 1 | S. cerevisiae deletion strains, locus YNL298W, strain CLA4, active compounds read low 0.951 | S. cerevisiae deletion strains, locus YNL307C, strain MCK1, active compounds read low 1 | S. cerevisiae deletion strains, locus YNL322C, strain KRE1 (second series), active compounds read low 0.993 | S. cerevisiae deletion strains, locus YNR049C, strain mso1, active compounds read low 0.966 | S. cerevisiae deletion strains, locus YNR052C, strain pop2, active compounds read low 0.933 | S. cerevisiae deletion strains, locus YOL006C, strain TOP1, active compounds read low 0.816 | S. cerevisiae deletion strains, locus YOL012C, strain htz1 0.833 | S. cerevisiae deletion strains, locus YOL147C, strain pex11, active compounds read low 0.987 | S. cerevisiae deletion strains, locus YOR061W, strain CKA2, active compounds read low 0.977 | S. cerevisiae deletion strains, locus YOR069W, strain VPS5, active compounds read low 0.984 | S. cerevisiae deletion strains, locus YOR070C, strain gyp1, active compounds read low 0.981 | S. cerevisiae deletion strains, locus YOR080W, strain dia2, active compounds read low 0.972 | S. cerevisiae deletion strains, locus YOR106W, strain vam3, active compounds read low 0.881 | S. cerevisiae deletion strains, locus YOR136W, strain idh2, active compounds read low 1.01 | S. cerevisiae deletion strains, locus YOR144C, strain elg1, active compounds read low 0.999 | S. cerevisiae deletion strains, locus YOR184W, strain ser1, active compounds read low 0.941 | S. cerevisiae deletion strains, locus YOR231W, strain MKK1, active compounds read low 0.873 | S. cerevisiae deletion strains, locus YOR265W, strain rbl2, active compounds read low 0.983 | S. cerevisiae deletion strains, locus YOR290C, strain snf2, active compounds read low 0.875 | S. cerevisiae deletion strains, locus YOR316C, strain cot1, active compounds read low 0.997 | S. cerevisiae deletion strains, locus YPL055C, strain LGE1, active compounds read low 0.88 | S. cerevisiae deletion strains, locus YPL240C, strain hsp82, active compounds read low 0.96 | S. cerevisiae deletion strains, locus YPL241C, strain CIN2, active compounds read low 1 | S. cerevisiae deletion strains, locus YPL256C, strain CLN2, active compounds read low 0.838 | S. cerevisiae deletion strains, locus YPR119W, strain clb2, active compounds read low 1.02 | S. cerevisiae deletion strains, locus YPR141C, strain kar3, active compounds read low 1 | S. cerevisiae deletion strains, locus YPR163C, strain tif3, active compounds read low 1.02 | S. cerevisiae deletion strains, locus YPR167C, strain met16, active compounds read low 0.988 | S. cerevisiae deletion strains, strain wtn01, active compounds read low 0.99 | S. cerevisiae strains, strain wild type, active compounds read low 0.924
